Data from PubChem BioAssay (Tox21).
Inconclusive results are not listed. Where a call stands in place of a potency, no number is given. Active and inactive are the calls of the source. Calls follow the shape of the dose curve; as a rule, active = well fitted curve in the direction sought with a large enough effect in the repeat runs; inconclusive = weak or mixed curves; inactive = no such curve, though single readings can be large; an effect the other way counts as inactive or inconclusive.

biological target: Cytochrome P450 1A2 (Homo sapiens) (UniProt P05177); test: Cytochrome P450 Family 1 Subfamily A Member 2 (CYP1A2) small molecule antagonists: luciferase reporter qHTS assay (AID 1671199); conditions: P450-Glo CYP1A2 enzyme, luciferin luminescence, 1 h; series mostly up to 53 µM; also: potency is read from the fitted curve at half-maximal effect
In short: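 Room-temperature CYP1A2 reaction with proluciferin substrate: compounds added from DMSO, 10 min preincubation, NADPH regeneration for 1 h. Luciferin detection reagent then added; luminescence recorded as RLU.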
Also: nearly all actives have a fitted effect of over 50% in size.

Sequence of Cytochrome P450 1A2 (Homo sapiens) (P05177 whole entry, looked up): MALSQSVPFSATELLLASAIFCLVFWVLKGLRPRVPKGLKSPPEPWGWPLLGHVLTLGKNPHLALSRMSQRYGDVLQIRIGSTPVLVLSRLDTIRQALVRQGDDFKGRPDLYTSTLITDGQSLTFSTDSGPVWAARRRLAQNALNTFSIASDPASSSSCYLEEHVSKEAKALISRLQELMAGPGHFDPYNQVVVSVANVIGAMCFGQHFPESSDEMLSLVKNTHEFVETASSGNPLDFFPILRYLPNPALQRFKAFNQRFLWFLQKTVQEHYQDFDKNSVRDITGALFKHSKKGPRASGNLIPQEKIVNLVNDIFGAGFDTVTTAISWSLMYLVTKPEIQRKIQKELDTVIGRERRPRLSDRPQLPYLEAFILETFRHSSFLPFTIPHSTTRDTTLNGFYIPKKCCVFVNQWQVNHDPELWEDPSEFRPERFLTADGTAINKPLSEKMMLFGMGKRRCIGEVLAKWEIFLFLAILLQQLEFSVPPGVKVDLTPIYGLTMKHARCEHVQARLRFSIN

Row | SMILES | Potency
1 | Oc1cc(O)c2c(c1)O[C@H](c1ccc(O)c(O)c1)[C@H](O)C2 | inactive
2 | CCCCCC[C@@H](CCC)C(=O)O | inactive
3 | CCOC(=O)[C@H](CCc1ccccc1)N[C@@H](C)C(=O)N1CCC[C@H]1C(=O)O | inactive
4 | C[C@H](O)C(=O)Nc1c(I)c(C(=O)NC(CO)CO)c(I)c(C(=O)NC(CO)CO)c1I | inactive
5 | [O-][N+](=Nc1ccccc1)c1ccccc1 | 5.64 µM (active)
6 | NC(N)=NS(=O)(=O)c1ccc(N)cc1 | inactive
7 | CN(C)C(=O)C(CCN1CCC(O)(c2ccc(Cl)cc2)CC1)(c1ccccc1)c1ccccc1 | inactive
8 | COc1ccc(N=[N+]([O-])c2ccc(OC)cc2)cc1 | 7.03 µM (active)
9 | CCCC=O | inactive
10 | COc1nc(C)nc(N)n1 | inactive
11 | COc1cc(C)cc(O)c1 | 35.6 µM (active)
12 | COc1ccc(NC(C)=O)cc1 | 36.5 µM (active)
13 | Nc1ccn(C2CO[C@H](CO)O2)c(=O)n1 (some centres not stated) | inactive
14 | O=C(O)CCNC(=O)c1ccc(N=Nc2ccc(O)c(C(=O)O)c2)cc1 | inactive
15 | COC(=O)c1ccc(C(=O)OC)c(C(=O)OC)c1 | 7.96 µM (active)
16 | NC(=O)CCCCC1CCSS1 (configuration not stated) | inactive

Row | SMILES | Potency
17 | CCCC(=O)O[C@]1(C(=O)CCl)[C@@H](C)C[C@H]2[C@@H]3CCC4=CC(=O)C=C[C@]4(C)[C@@]3(F)C(=O)C[C@@]21C | inactive
18 | Nc1nc(F)nc2c1ncn2[C@@H]1O[C@H](CO)[C@@H](O)[C@@H]1O | inactive
19 | O=C(O)Cc1cc(I)c(Oc2cc(I)c(O)c(I)c2)c(I)c1 | inactive
20 | CCn1c(=O)c2c(nc(/C=C/c3ccc(OC)c(OC)c3)n2C)n(CC)c1=O | inactive
21 | CCCCCOC(=O)Nc1nc(=O)n([C@@H]2O[C@H](C)[C@@H](O)[C@H]2O)cc1F | inactive
22 | Cc1c(C)n(CCN(C)C)c2ccc(C(=O)OCCN(C)C)cc12 | 17.4 µM (active)
23 | Nc1[nH]c(=O)ncc1F | inactive
24 | O=C1C(CCS(=O)c2ccccc2)C(=O)N(c2ccccc2)N1c1ccccc1 (configuration not stated) | inactive
25 | NCCN1CCNC1=O | inactive
26 | CCN1CCCC(OC(=O)C(c2ccccc2)c2ccccc2)C1 (configuration not stated) | inactive
27 | CCCC(C)CO (configuration not stated) | 35.6 µM (active)
28 | CCCCCCCCC=O | inactive
29 | CC1=CC(C)C(C=O)C(C)C1 (configuration not stated) | inactive
30 | NC(CS)C(=O)O (configuration not stated) | 17.4 µM (active)
31 | CC(C)N1C(=O)c2ccccc2C1=O | 35.6 µM (active)

biological target: Voltage-gated inwardly rectifying potassium channel KCNH2 (Homo sapiens) (UniProt Q12809); test: Human Ether-a-go-go-Related Gene (hERG) channel small molecule antagonists: fluorescence cell-based qHTS assay (AID 1671200); conditions: hERG-U2OS cells, FluxOR thallium flux fluorescence; series mostly up to 76.8 µM; also: potency is read from the fitted curve at half-maximal effect
In short: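 First, 1000 cells per well are seeded and cultured overnight at 37 C. Next, FluxOR II dye is loaded for 1 h at room temperature, protected from light. After 10 more minutes, stimulus is added and fluorescence is read.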

Sequence of Voltage-gated inwardly rectifying potassium channel KCNH2 (Homo sapiens) (Q12809 whole entry, looked up): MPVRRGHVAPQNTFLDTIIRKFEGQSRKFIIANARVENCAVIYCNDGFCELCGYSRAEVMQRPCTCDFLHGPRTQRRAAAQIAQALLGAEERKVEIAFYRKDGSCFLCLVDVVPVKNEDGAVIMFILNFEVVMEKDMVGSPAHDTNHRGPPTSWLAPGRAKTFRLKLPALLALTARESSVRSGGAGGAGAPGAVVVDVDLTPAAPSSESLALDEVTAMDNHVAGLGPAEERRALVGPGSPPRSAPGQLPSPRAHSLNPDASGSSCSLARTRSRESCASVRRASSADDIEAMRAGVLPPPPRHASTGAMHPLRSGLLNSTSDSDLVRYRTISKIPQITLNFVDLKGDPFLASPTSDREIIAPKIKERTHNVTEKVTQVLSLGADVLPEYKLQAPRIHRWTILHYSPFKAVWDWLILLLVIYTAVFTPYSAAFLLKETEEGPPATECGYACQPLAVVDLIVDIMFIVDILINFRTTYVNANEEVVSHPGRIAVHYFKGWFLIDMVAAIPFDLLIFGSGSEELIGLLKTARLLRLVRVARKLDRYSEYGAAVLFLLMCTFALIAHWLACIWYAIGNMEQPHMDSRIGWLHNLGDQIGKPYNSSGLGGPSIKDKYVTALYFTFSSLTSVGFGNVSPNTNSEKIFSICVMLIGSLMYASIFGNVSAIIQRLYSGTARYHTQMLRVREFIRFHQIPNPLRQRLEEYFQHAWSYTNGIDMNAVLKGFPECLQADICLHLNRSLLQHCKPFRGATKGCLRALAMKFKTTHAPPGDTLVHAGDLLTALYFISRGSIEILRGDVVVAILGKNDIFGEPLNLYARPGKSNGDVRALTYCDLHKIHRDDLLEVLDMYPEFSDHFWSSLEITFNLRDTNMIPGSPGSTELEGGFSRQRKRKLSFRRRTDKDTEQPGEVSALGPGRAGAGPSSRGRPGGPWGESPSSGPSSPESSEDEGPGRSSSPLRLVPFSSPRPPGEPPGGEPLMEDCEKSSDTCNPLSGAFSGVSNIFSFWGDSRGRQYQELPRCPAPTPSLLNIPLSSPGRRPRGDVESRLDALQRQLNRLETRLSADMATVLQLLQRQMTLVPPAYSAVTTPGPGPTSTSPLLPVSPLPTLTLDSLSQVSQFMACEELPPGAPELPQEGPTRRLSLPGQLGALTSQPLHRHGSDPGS

Row | SMILES | Potency
32 | Oc1cc(O)c2c(c1)O[C@H](c1ccc(O)c(O)c1)[C@H](O)C2 | inactive
33 | CCCCCC[C@@H](CCC)C(=O)O | inactive
34 | CC(=O)O[C@H](CC(=O)[O-])C[N+](C)(C)C | inactive
35 | CCOC(=O)[C@H](CCc1ccccc1)N[C@@H](C)C(=O)N1CCC[C@H]1C(=O)O | inactive
36 | C[C@H](O)C(=O)Nc1c(I)c(C(=O)NC(CO)CO)c(I)c(C(=O)NC(CO)CO)c1I | inactive
37 | [O-][N+](=Nc1ccccc1)c1ccccc1 | inactive
38 | NC(N)=NS(=O)(=O)c1ccc(N)cc1 | inactive
39 | CO | inactive
40 | COc1ccc(N=[N+]([O-])c2ccc(OC)cc2)cc1 | inactive
41 | CCCC=O | inactive
42 | COc1nc(C)nc(N)n1 | inactive
43 | COc1cc(C)cc(O)c1 | inactive
44 | COc1ccc(NC(C)=O)cc1 | inactive
45 | Nc1ccn(C2CO[C@H](CO)O2)c(=O)n1 (some centres not stated) | inactive
46 | O=C(O)CCNC(=O)c1ccc(N=Nc2ccc(O)c(C(=O)O)c2)cc1 | inactive
47 | COC(=O)c1ccc(C(=O)OC)c(C(=O)OC)c1 | inactive
48 | NC(=O)CCCCC1CCSS1 (configuration not stated) | inactive
49 | Nc1nc(F)nc2c1ncn2[C@@H]1O[C@H](CO)[C@@H](O)[C@@H]1O | inactive

Row | SMILES | Potency
50 | O=C(O)Cc1cc(I)c(Oc2cc(I)c(O)c(I)c2)c(I)c1 | inactive
51 | O=C(O)c1ccccc1-c1ccc(C(F)(F)F)cc1 | inactive
52 | CCn1c(=O)c2c(nc(/C=C/c3ccc(OC)c(OC)c3)n2C)n(CC)c1=O | inactive
53 | CCCCCOC(=O)Nc1nc(=O)n([C@@H]2O[C@H](C)[C@@H](O)[C@H]2O)cc1F | inactive
54 | Cc1c(C)n(CCN(C)C)c2ccc(C(=O)OCCN(C)C)cc12 | inactive
55 | Nc1[nH]c(=O)ncc1F | inactive
56 | CC(CCO)CCCC(C)(C)O (configuration not stated) | inactive
57 | O=C1C(CCS(=O)c2ccccc2)C(=O)N(c2ccccc2)N1c1ccccc1 (configuration not stated) | inactive
58 | NCCN1CCNC1=O | inactive
59 | CCN1CCCC(OC(=O)C(c2ccccc2)c2ccccc2)C1 (configuration not stated) | 3.38 µM (active)
60 | CCCC(C)CO (configuration not stated) | inactive
61 | CCCCCCCCC=O | inactive
62 | CC1=CC(C)C(C=O)C(C)C1 (configuration not stated) | inactive
63 | NC(CS)C(=O)O (configuration not stated) | inactive
64 | CC(C)N1C(=O)c2ccccc2C1=O | inactive
65 | C1=C\CC/C=C\CC/C=C\CC/1 | inactive
66 | CCCCc1ccc2cccc(S(=O)(=O)O)c2c1 | inactive

biological target: Cytochrome P450 3A4 (Homo sapiens) (UniProt P08684); test: Cytochrome P450 Family 3 Subfamily A Member 4 (CYP3A4) small molecule antagonists: luciferase reporter qHTS assay (AID 1671201); conditions: P450-Glo CYP3A4 enzyme, luciferin luminescence, 1 h; series mostly up to 115 µM
In short: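 Enzyme and proluciferin substrate are mixed with test chemicals for 10 min, then NADPH regeneration system drives turnover for 1 h at room temperature. A detection reagent halts the reaction; luminescence after 20 min gives relative activity.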

Sequence of Cytochrome P450 3A4 (Homo sapiens) (P08684 whole entry, looked up): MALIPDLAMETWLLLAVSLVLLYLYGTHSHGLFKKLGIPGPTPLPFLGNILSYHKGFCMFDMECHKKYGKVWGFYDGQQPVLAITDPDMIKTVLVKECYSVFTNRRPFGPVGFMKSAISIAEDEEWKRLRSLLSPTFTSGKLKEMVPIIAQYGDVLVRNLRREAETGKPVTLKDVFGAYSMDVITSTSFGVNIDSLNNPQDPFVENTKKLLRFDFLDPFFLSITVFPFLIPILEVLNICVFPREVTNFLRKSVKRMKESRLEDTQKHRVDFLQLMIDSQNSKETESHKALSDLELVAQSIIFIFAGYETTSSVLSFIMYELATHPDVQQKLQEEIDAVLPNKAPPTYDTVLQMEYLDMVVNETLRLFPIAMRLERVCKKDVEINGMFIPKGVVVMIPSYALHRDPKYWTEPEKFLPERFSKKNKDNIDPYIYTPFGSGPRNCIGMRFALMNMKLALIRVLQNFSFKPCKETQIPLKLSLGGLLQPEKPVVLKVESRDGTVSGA

Row | SMILES | Potency
67 | Oc1cc(O)c2c(c1)O[C@H](c1ccc(O)c(O)c1)[C@H](O)C2 | inactive
68 | CCCCCC[C@@H](CCC)C(=O)O | inactive
69 | C[C@H](O)C(=O)Nc1c(I)c(C(=O)NC(CO)CO)c(I)c(C(=O)NC(CO)CO)c1I | inactive
70 | [O-][N+](=Nc1ccccc1)c1ccccc1 | inactive
71 | NC(N)=NS(=O)(=O)c1ccc(N)cc1 | inactive
72 | CN(C)C(=O)C(CCN1CCC(O)(c2ccc(Cl)cc2)CC1)(c1ccccc1)c1ccccc1 | inactive
73 | COc1ccc(N=[N+]([O-])c2ccc(OC)cc2)cc1 | inactive
74 | CCCC=O | inactive
75 | COc1nc(C)nc(N)n1 | inactive
76 | COc1cc(C)cc(O)c1 | inactive
77 | COc1ccc(NC(C)=O)cc1 | inactive
78 | Nc1ccn(C2CO[C@H](CO)O2)c(=O)n1 (some centres not stated) | inactive
79 | O=C(O)CCNC(=O)c1ccc(N=Nc2ccc(O)c(C(=O)O)c2)cc1 | inactive
80 | COC(=O)c1ccc(C(=O)OC)c(C(=O)OC)c1 | inactive
81 | NC(=O)CCCCC1CCSS1 (configuration not stated) | inactive
82 | Nc1nc(F)nc2c1ncn2[C@@H]1O[C@H](CO)[C@@H](O)[C@@H]1O | inactive

Row | SMILES | Potency
83 | O=C(O)Cc1cc(I)c(Oc2cc(I)c(O)c(I)c2)c(I)c1 | inactive
84 | CCN1CCCC1CNC(=O)c1cc(S(N)(=O)=O)ccc1OC (configuration not stated) | inactive
85 | O=C(O)c1ccccc1-c1ccc(C(F)(F)F)cc1 | inactive
86 | CCCCCOC(=O)Nc1nc(=O)n([C@@H]2O[C@H](C)[C@@H](O)[C@H]2O)cc1F | inactive
87 | Cc1c(C)n(CCN(C)C)c2ccc(C(=O)OCCN(C)C)cc12 | inactive
88 | Nc1[nH]c(=O)ncc1F | inactive
89 | CC(CCO)CCCC(C)(C)O (configuration not stated) | inactive
90 | NCCN1CCNC1=O | inactive
91 | CCCC(C)CO (configuration not stated) | inactive
92 | CCCCCCCCC=O | inactive
93 | CC1=CC(C)C(C=O)C(C)C1 (configuration not stated) | inactive
94 | NC(CS)C(=O)O (configuration not stated) | inactive
95 | CC(C)N1C(=O)c2ccccc2C1=O | inactive
96 | C1=C\CC/C=C\CC/C=C\CC/1 | inactive
97 | CCCCc1ccc2cccc(S(=O)(=O)O)c2c1 | inactive
